Assay [1] in a line: qHTS assay to identify aromatase inhibitors - cell viability counter screen (AID 743084).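 Further: cells stimulated with testosterone during compound exposure; nearly all actives have a fitted effect of over 55% in size.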 Further: potency means the concentration at half of the fitted maximal effect. In general terms: Quantitative high-throughput screening tests each substance at several concentrations.
Assay [2] is described as follows: qHTS assay to identify small molecule that activate the aryl hydrocarbon receptor (AhR) signaling pathway - cell viability counter screen (AID 743086). Further: nearly all actives have a fitted effect of over 45% in size. Further: potency means the concentration at half of the fitted maximal effect.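 On viability change, negative = cytotoxic: HepG2 liver cells carrying the AhR DRE luciferase reporter; series mostly up to about 70 µM.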 The essentials:
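HepG2-AhR-luc (HG2L7.5c1) cells, 4000/well, were preincubated 5 h at 37C, exposed to compound in qHTS format for 24 hr at 37C, then given CellTiter-Fluor for 30 min; viability was read as fluorescence in the reporter wells.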

Assay [3] has as its target Peroxisome proliferator-activated receptor gamma (Homo sapiens) (UniProt P37231). The experiment in a line: qHTS assay to identify small molecule agonists of the peroxisome proliferator-activated receptor gamma (PPARg) signaling pathway (AID 743094; active means well fitted activation curve with a large enough effect in the signal ratio in the repeat runs, not every such curve was filed as active; the % refers to the signal ratio). The essentials: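 Reporter activation was scored by fluorescence of cleaved LiveBLAzer B/G substrate (1 h, room temperature) in PPARg-bla HEK293H cells previously treated 17 h at 37C with DMSO-dissolved compounds.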

The target is the same in assay [4]. Nature of the assay: qHTS assay to identify small molecule antagonists of the peroxisome proliferator-activated receptor gamma (PPARg) signaling pathway (AID 743191; calls by dose curve; further: nearly all actives have a fitted effect of over 30% in size; further: potency means the concentration at half of the fitted maximal effect). An outline of the steps: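 GeneBLAzer PPARg UAS-bla HEK293H cells carrying a UAS-driven beta-lactamase reporter were plated at 3000 cells/well, preincubated 5 h at 37C, then given compound for 17 h at 37C; LiveBLAzer B/G FRET substrate was read after 1 h at room temperature.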

A short description of assay [5]: qHTS assay for small molecule activators of the heat shock response signaling pathway - cell viability counter screen (AID 743209). Further: nearly all actives have a fitted effect of over 50% in size. Further: potency means the concentration at half of the fitted maximal effect. An outline of the steps:
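Viability of HSE-bla HeLa cells is measured with CellTiter-Glo in the wells already used for the reporter read. Compound exposure lasts 5 h at 37 C, and luminescence is read after 30 min at room temperature.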

Assay [6] can be described thus: qHTS assay to identify small molecule antagonists of the peroxisome proliferator-activated receptor gamma (PPARg) signaling pathway - cell viability counter screen (AID 743194). Further: nearly all actives have a fitted effect of over 55% in size. Further: potency means the concentration at half of the fitted maximal effect. As to conditions: Potency: co-treated with 50 nM rosiglitazone unless noted. The essentials:
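PPARg-UAS-bla HEK293H cells were plated, rested 5 h at 37 C, then treated with compounds plus rosiglitazone (50 nM final) for 17 h at 37 C; viability was then read by CellTiter-Glo luminescence after 30 min at room temperature.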

Assay [7] is described as follows: qHTS assay for small molecule agonists of the antioxidant response element (ARE) signaling pathway (AID 743202; active means well fitted activation curve with a large enough effect in the signal ratio in the repeat runs, not every such curve was filed as active; the % refers to the signal ratio; further: potency means the concentration at half of the fitted maximal effect). An outline of the steps:
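Following a 16 h, 37 C exposure of reporter HepG2 cells (ARE-driven beta-lactamase, 2,000 cells/well) to compounds, FRET substrate was applied for 2 h at room temperature and fluorescence intensity recorded.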

For assay [8], the target named is Aryl hydrocarbon receptor (Homo sapiens) (UniProt P35869). The experiment in a line: qHTS assay to identify small molecule that activate the aryl hydrocarbon receptor (AhR) signaling pathway (AID 743085). Further: nearly all actives have a fitted effect of over 15% in size. Further: potency means the concentration at half of the fitted maximal effect.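 On activation: HG2L7.5c1 human HepG2 liver cells with stably integrated DRE-driven firefly reporter; series mostly up to about 70 µM.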 An outline of the steps:
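Stably transfected human liver carcinoma cells (HG2L7.5c1; 20 DRE-firefly luciferase) were incubated 5 h, dosed, and kept 24 h at 37C. Agonism was scored from increased luciferase luminescence.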

Assay [9] in a line: qHTS assay for small molecule agonists of the antioxidant response element (ARE) signaling pathway - cell viability counter screen (AID 743203; calls by dose curve; further: nearly all actives have a fitted effect of over 55% in size; further: potency means the concentration at half of the fitted maximal effect). The essentials:
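Viability counter screen: stably transfected ARE-bla HepG2 line, 16 hrs compound exposure at 37C/5% CO2, ATP-based CellTiter-Glo luminescence measured in the reporter wells.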

Assay [10] is described as follows: qHTS assay for small molecule activators of the heat shock response signaling pathway (AID 743210; active means well fitted activation curve with a large enough effect in the signal ratio in the repeat runs, with a control signal flat, not every such curve was filed as active; the % refers to the signal ratio; further: potency means the concentration at half of the fitted maximal effect; on activation: series mostly up to about 63 µM). The essentials: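 Heat shock element–beta-lactamase HeLa reporter cells; qHTS with compounds for 5 h at 37 C; detection by FRET substrate fluorescence after 2.5 h at RT.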

SMILES strings stand for the structures. Where “and” joins values, the source holds several entries; their conditions need not be identical. Equal entries are not always repeated. Records with an inconclusive call do not appear. Values without a mark were called inactive. Calls of active or inactive are those of the source. Unless noted, the call rests on the fitted dose curve; in most records, active means well fitted curve in the direction sought with a large enough effect in the repeat runs; inconclusive means weak or mixed curves; inactive means no such curve, though single readings can be large; an effect the other way counts as inactive or inconclusive.
On the % scale 0 is the no-effect control and ±100 the full control effect.

Peroxisome proliferator-activated receptor gamma (Homo sapiens), sequence (P37231 whole entry, looked up): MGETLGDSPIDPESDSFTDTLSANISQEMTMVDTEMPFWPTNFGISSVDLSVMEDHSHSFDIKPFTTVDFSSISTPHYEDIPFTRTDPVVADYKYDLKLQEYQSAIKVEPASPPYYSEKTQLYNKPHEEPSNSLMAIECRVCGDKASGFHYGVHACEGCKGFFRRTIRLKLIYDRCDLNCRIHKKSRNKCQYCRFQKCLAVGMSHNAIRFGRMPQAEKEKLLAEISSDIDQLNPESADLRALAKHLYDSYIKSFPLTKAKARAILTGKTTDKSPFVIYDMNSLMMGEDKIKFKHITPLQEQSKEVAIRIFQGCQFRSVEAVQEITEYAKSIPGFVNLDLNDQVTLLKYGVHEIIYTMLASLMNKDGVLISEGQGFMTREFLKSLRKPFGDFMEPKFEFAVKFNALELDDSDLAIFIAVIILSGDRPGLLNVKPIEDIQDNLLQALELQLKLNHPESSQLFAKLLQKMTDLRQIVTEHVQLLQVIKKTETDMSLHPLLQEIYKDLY
Aryl hydrocarbon receptor (Homo sapiens), sequence (P35869 whole entry, looked up): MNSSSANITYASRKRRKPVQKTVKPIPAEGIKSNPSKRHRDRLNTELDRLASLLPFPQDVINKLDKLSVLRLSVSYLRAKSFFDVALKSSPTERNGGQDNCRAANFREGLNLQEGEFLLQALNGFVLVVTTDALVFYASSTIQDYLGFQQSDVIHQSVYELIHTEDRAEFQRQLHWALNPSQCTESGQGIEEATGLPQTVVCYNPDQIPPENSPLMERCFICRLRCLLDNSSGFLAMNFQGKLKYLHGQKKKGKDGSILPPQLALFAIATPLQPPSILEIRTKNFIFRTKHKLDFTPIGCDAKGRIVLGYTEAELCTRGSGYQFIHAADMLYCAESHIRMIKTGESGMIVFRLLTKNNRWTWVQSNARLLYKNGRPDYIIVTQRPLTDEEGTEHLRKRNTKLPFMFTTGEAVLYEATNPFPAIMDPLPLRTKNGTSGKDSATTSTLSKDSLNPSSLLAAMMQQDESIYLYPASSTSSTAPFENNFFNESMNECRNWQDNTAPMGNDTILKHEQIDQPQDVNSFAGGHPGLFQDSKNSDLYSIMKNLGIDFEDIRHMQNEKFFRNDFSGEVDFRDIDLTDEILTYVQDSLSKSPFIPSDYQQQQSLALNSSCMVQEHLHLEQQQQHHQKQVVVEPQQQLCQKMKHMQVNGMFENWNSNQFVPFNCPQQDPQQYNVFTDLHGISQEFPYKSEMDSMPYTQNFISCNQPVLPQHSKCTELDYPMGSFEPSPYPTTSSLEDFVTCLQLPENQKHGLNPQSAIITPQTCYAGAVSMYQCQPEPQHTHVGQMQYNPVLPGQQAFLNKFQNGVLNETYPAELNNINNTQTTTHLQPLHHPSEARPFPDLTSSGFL

Regarding `Cc1ccccc1OP(=O)(Oc1ccccc1C)Oc1ccccc1C`, the Potency result in [1], in assay [2], in assay [3], in assay [4] and in [5] was “inactive” throughout.

In the case of `C1=CCC=C1`, the Potency entry in assay [1], in assay [2], in assay [6], in assay [7] and in [5] was “inactive” each time.

As for `Nc1ccc(N=Nc2ccccc2)cc1`, the Potency in assay [1] was 24.3 µM (active); in assay [8], 26.5 µM (active). Also, the Potency entry in assay [9] and in [5] was “inactive” in each case.

Take `Cc1ccc([N+](=O)[O-])[c]2c1[O][Hg]2`: the Potency was 2.98 µM (active) in assay [6], 4.22 µM (active) in [9] and 5.31 µM (active) in assay [5].

Turning to `Nc1c(Cl)c(Cl)c(Cl)c(Cl)c1Cl`, the Potency in assay [8] is 50.5 µM (active). Moreover, the Potency entry in [2] and in assay [10] was “inactive” throughout.

On to `O=c1[nH]c2cc(Cl)ccc2n1C1CCNCC1`, for which the Potency entry in assay [4], in assay [6], in [9], in assay [5] and in assay [10] was “inactive” each time.

In the case of `c1ccc2c(c1)cc1ccc3cccc4ccc2c1c34`, the Potency result in assay [6], in [9] and in assay [5] was “inactive” in each case.

For `O=Cc1ccccc1`, the Potency entry in assay [2], in assay [6], in assay [9], in assay [5] and in assay [10] was “inactive” throughout.

As to `Nc1nc(N)c(N)c(N)n1`, the Potency result in assay [2], in assay [3], in assay [4], in [6], in assay [7] and in assay [9] was “inactive” throughout. In addition, the Potency entry in [5] and in assay [10] was “inactive” each time.

For the compound `CN1C2CCC(C)(C)C1CC(OC(=O)C(O)(c1cccs1)c1cccs1)C2` (stereo not drawn), the Potency entry in [6], in [9] and in assay [10] was “inactive” each time.

Regarding `CCCCCCCc1ccc(O)cc1`, the Potency entry in [8], in assay [2], in assay [6], in assay [5] and in assay [10] was “inactive” each time.

For the compound `CN1C(=O)[C@@H](NC(=O)c2cc3ccccc3[nH]2)N=C(c2ccccc2)c2ccccc21`, the Potency result in [2], in assay [6], in [9] and in [5] was “inactive” throughout.

As for `C[C@]12CC[C@H]3[C@@H](CCC4=CC(=O)CC[C@@H]43)[C@@H]1CC[C@@H]2OC(=O)CCc1ccco1`, the figures for the Potency in [6] and in [5] were 29.8 µM [setting not given] (active) and 13.3 µM (active), respectively.

For `N#Cc1c2ccccc2cc2ccccc12`, the Potency entry in [8], in [6], in assay [9] and in assay [5] was “inactive” in each case.

As for `Nc1ccc(Cl)cc1C(=O)c1ccccc1F`, the Potency result in assay [6], in assay [9], in [5] and in assay [10] was “inactive” each time.

Take `CC(=O)[O-].CC(=O)[O-].CC(=O)[O-].[Cr+3]`: the Potency result in [8], in assay [2], in assay [6], in [9] and in assay [5] was “inactive” throughout.

With `Clc1c(Cl)c(Cl)c(Cl)c(Cl)c1Cl`, the viability change, negative = cytotoxic in assay [2] is 3.05% [at 8.47 µM]; in [9], 3.6% [at 8.36 µM]. The activity change, negative = cytotoxicity is -5.6% [at 5.95 µM, co-treated with 50 nM rosiglitazone] in assay [6] and -0.0057% [at 5.95 µM] in assay [5]. For the same compound, the activation in assay [10] was -2.21% [at 5.95 µM].

On to `CN1CCc2cc3c(cc2C1O)OCO3` (stereo not drawn), for which the Potency result in assay [8], in assay [6], in assay [9] and in assay [5] was “inactive” in each case. Also, in [10], the Potency was 39.1 µM (active).

`Oc1cc(Cl)c(Cl)c(Cl)c1Cl`: the values for the Potency in assay [8] and in assay [5] were 11.9 µM (active) and 13.5 µM (active), respectively. The Potency entry in [2] is “inactive”.

For `CC1=C2C[C@H]3[C@@H](CC=C4C[C@@H](O)CC[C@@]43C)[C@@H]2CC[C@]12O[C@@H]1C[C@H](C)CN[C@H]1[C@H]2C`, the Potency entry in assay [8], in assay [3], in assay [6], in assay [9], in assay [5] and in [10] was “inactive” each time.

In the case of `c1ccc(N=NNc2ccccc2)cc1`, the Potency in assay [8] was 10 µM (active) and 34.4 µM (active); in assay [7] it was 9.69 µM (active). For the same compound, the Potency result in assay [6], in assay [9], in assay [5] and in assay [10] was “inactive” in each case.

Take `COP(=O)(OC)O/C(=C\Cl)c1cc(Cl)c(Cl)cc1Cl`: the Potency result in assay [8], in assay [2], in assay [5] and in assay [10] was “inactive” each time. Further, the Potency in [4] was 4.9 µM (active).

As to `CCC(OC(C)=O)C(CC(C)NC)(c1ccccc1)c1ccccc1` (stereo not drawn), the Potency result in assay [8] and in [5] was “inactive” in each case. Also, the Potency in assay [2] is 69.2 µM (active).

In the case of `FC(F)C(F)(F)OCC(Cn1cncn1)c1ccc(Cl)cc1Cl` (stereo not drawn), in assay [8], the Potency is 6.82 µM (active). For the same compound, the Potency result in assay [6], in assay [9], in assay [5] and in [10] was “inactive” throughout.

As for `C#CCC1=C(C)C(OC(=O)C2C(C=C(C)C)C2(C)C)CC1=O` (stereo not drawn), the Potency entry in assay [8], in assay [2], in [6], in assay [9] and in assay [5] was “inactive” in each case.

For `COC(=O)N(OC)c1ccccc1COc1ccn(-c2ccc(Cl)cc2)n1`, the Potency result in assay [8], in assay [2], in assay [3] and in assay [5] was “inactive” each time.

Turning to `CC(Cc1ccccc1)N(C)Cc1ccco1` (stereo not drawn), the Potency result in [4], in [6], in [7], in assay [9], in assay [5] and in [10] was “inactive” throughout.

For the compound `CC#C[C@]1(O)CC[C@H]2[C@@H]3C[C@H](C)C4=CC(=O)CC[C@]4(C)[C@H]3CC[C@@]21C`, the Potency result in [6], in assay [9] and in assay [5] was “inactive” in each case.

As for `CCn1cc[n+](C)c1` (tested in a mixture with another compound), the Potency result in assay [2], in assay [6], in [7] and in assay [5] was “inactive” in each case.

Turning to `O=C(CCCCl)c1ccc(F)cc1`, the Potency entry in [4], in assay [6], in [9], in assay [5] and in [10] was “inactive” in each case.

Turning to `Nc1cc(Cl)ccc1Cl`, the Potency result in assay [2], in [6], in assay [7], in assay [9], in assay [5] and in [10] was “inactive” each time.

On to `c1ccc(Nc2ccc(Nc3ccccc3)cc2)cc1`, for which the Potency result in assay [2] and in assay [6] was “inactive” in each case. Also, the values for the Potency in assay [9] and in assay [5] were 60.9 µM (active) and 24.4 µM (active), respectively.

Turning to `CSSC`, the Potency entry in assay [2], in [7], in assay [9], in [5] and in assay [10] was “inactive” throughout.

On to `CO/N=C(\C(=O)OC)c1ccccc1CO/N=C(\C)c1cccc(C(F)(F)F)c1`, for which the Potency entry in assay [8], in assay [2] and in assay [5] was “inactive” each time.

`O=[N+]([O-])C(Br)Br`: the Potency result in assay [8], in assay [2], in assay [3], in [5] and in assay [10] was “inactive” each time. Further, in assay [9], the Potency is 61.3 µM (active).

In the case of `C[C@@H]1CC2=CC(=O)CC[C@@H]2[C@H]2CC[C@@]3(C)[C@@H](CC[C@]3(C)O)[C@@H]21`, the Potency entry in assay [4], in assay [6], in [9], in assay [5] and in assay [10] was “inactive” in each case.

`C[C@]12Cc3cn[nH]c3C[C@@H]1CC[C@@H]1[C@@H]2CC[C@@]2(C)[C@H]1CC[C@]2(C)O`: the Potency result in assay [6], in assay [9] and in assay [5] was “inactive” throughout.

Turning to `CCOP(=O)(OCC)Oc1nc(Cl)c(Cl)cc1Cl`, the Potency entry in [3] and in assay [5] was “inactive” in each case. The Potency in assay [4] was 1.37 µM (active).

On to `CC(Cc1ccc(OCC(=O)O)cc1)NCC(O)c1csc(C(F)(F)F)n1` (stereo not drawn), for which the Potency result in assay [8], in [2], in assay [4], in assay [6], in assay [7] and in assay [5] was “inactive” each time. Also, in [10], the Potency entry is “inactive”.

For the compound `NC1CCC(CC2CCC(N)CC2)CC1` (stereo not drawn), the Potency result in [8], in assay [2], in assay [3], in assay [6], in [7] and in assay [5] was “inactive” in each case. The Potency entry in assay [10] is “inactive”.

`CC[C@]1(O)CC[C@H]2[C@@H]3CCC4=CCCC[C@@H]4[C@H]3CC[C@@]21C`: the Potency result in assay [8], in assay [3], in [4], in assay [6], in assay [7] and in [9] was “inactive” in each case. The Potency result in assay [5] and in assay [10] was “inactive” throughout.

Consider `CC[N+]1(CC)CCC(OC(=O)C(O)(c2ccccc2)c2ccccc2)C1` (stereo not drawn), for which the Potency entry in assay [6], in [9], in assay [5] and in assay [10] was “inactive” throughout.

Take `Cc1cc(C2CC2)nc(Nc2ccccc2)n1`: the Potency result in assay [2], in assay [3], in assay [6] and in assay [5] was “inactive” each time.
